Results filed as inconclusive are left out. Some compounds were tested as several samples or in several runs, with calls that do not always agree. Active and inactive are the calls of the source. Unless noted, the call rests on the fitted dose curve; in most records, active means well fitted curve in the direction sought with a large enough effect in the repeat runs; inconclusive means weak or mixed curves; inactive means no such curve, though single readings can be large; an effect the other way counts as inactive or inconclusive. Non-standard residues stand in square brackets, D forms with d. Residues, ends and D or L forms follow the SMILES beside them. *: point of attachment. Sta = CC(C)C[C@H](N)[C@@H](O)CC(=O)O; Isovaleryl = CC(C)CC(=O)*
Legend:
[1] = qHTS assay to identify small molecule antagonists of the thyroid receptor (TR) signaling pathway (AID 743065); further: series mostly up to about 70 µM; nearly all actives have a fitted effect of over 55% in size
Outline: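 Antagonism measured as loss of luciferase signal in GH3 cells stably carrying a TRE-luciferase reporter, co-treated with compound and T3 (1 nM final) for 23.5 h at 37 C. Viability was read in the same well by CellTiter-Fluor.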

[2] = tested on: thyroid hormone receptor (rat, GH3 cells); assay: qHTS assay to identify small molecule agonists of the thyroid receptor (TR) signaling pathway (AID 743066; calls by dose curve; further: potency means the concentration at half of the fitted maximal effect)
[3] = qHTS assay to identify small molecule antagonists of the estrogen receptor alpha (ER-alpha) signaling pathway - cell viability counter screen (AID 743074; calls by dose curve; further: nearly all actives have a fitted effect of over 45% in size; further: potency means the concentration at half of the fitted maximal effect)
[4] = qHTS assay to identify small molecule antagonists of the estrogen receptor alpha (ER-alpha) signaling pathway using the BG1 cell line - cell viability counter screen (AID 743081);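 further: compound given together with 17beta-estradiol as the ER stimulus; series mostly up to about 70 µM; nearly all actives have a fitted effect of over 45% in size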
Aromatase (Homo sapiens) = Aromatase (Homo sapiens) (UniProt P11511); assay: qHTS assay to identify aromatase inhibitors (AID 743083); further: series mostly up to about 70 µM; nearly all actives have a fitted effect of over 55% in size
Aromatase (Homo sapiens), sequence (P11511 whole entry, looked up): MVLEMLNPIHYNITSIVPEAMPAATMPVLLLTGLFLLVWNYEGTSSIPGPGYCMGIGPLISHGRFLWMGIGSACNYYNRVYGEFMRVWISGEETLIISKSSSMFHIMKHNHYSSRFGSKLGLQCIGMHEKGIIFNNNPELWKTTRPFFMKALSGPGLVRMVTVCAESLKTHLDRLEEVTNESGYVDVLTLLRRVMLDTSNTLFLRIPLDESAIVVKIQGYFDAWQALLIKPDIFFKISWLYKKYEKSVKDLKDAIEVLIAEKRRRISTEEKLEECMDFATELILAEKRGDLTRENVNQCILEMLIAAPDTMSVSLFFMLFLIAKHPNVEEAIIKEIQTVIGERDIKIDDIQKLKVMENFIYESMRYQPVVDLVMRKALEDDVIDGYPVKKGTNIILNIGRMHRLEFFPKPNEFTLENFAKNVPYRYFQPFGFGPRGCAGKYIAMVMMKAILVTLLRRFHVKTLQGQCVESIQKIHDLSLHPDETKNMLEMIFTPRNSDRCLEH

[5] = qHTS assay to identify aromatase inhibitors - cell viability counter screen (AID 743084);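 further: cells stimulated with testosterone during compound exposure; nearly all actives have a fitted effect of over 55% in size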
[6] = biological target: Estrogen receptor (Homo sapiens) (UniProt P03372); assay: qHTS assay to identify small molecule antagonists of the estrogen receptor alpha (ER-alpha) signaling pathway (AID 743069; active means well fitted curve in the direction sought with a large enough effect in the signal ratio in the repeat runs, not every such curve was filed as active; the % refers to the signal ratio)
Estrogen receptor (Homo sapiens), sequence (P03372 whole entry, looked up): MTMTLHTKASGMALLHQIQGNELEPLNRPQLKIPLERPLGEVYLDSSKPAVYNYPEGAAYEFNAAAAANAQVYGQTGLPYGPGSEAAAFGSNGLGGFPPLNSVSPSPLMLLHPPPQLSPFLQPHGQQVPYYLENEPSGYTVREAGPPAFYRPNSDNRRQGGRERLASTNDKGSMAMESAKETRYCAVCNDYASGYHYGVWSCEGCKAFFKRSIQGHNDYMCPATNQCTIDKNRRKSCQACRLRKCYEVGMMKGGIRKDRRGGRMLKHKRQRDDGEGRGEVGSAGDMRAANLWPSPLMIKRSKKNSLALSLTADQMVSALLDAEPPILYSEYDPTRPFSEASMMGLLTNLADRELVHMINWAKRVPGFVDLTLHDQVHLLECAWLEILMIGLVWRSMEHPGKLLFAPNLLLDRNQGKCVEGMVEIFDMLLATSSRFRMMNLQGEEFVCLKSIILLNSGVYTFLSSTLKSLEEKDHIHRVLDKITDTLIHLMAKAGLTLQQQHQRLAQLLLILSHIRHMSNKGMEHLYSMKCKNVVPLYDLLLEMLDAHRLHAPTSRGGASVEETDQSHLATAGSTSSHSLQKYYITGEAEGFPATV
Outline: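 Fluorescence intensity from a beta-lactamase FRET substrate served as the read-out. Cells: HEK293 with stably integrated ER-alpha-UAS-bla reporter. Agonist 17beta-estradiol was co-added with compounds; incubation 18 hr at 37C, substrate 2 hr at room temperature.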

[7] = biological target: Estrogen receptor (Homo sapiens) (UniProt P03372); assay: qHTS assay to identify small molecule agonists of the estrogen receptor alpha (ER-alpha) signaling pathway (AID 743075; calls by dose curve)
[8] = biological target: Estrogen receptor (Homo sapiens) (UniProt P03372); assay: qHTS assay to identify small molecule agonists of the estrogen receptor alpha (ER-alpha) signaling pathway using the BG1 cell line (AID 743079); further: nearly all actives have a fitted effect of over 20% in size; further: potency means the concentration at half of the fitted maximal effect
[9] = qHTS assay to identify small molecule antagonists of the estrogen receptor alpha (ER-alpha) signaling pathway using the BG1 cell line (AID 743080; calls by dose curve;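 further: BG1 cells stimulated with 17beta-estradiol alongside compound; series mostly up to about 70 µM; nearly all actives have a fitted effect of over 25% in size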)
Outline: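 BG1-Luc-4E2 cells (endogenous full-length ER-alpha, 4xERE luciferase) hormone-starved 5 days in charcoal-stripped FBS, plated 4,000/well for 24 h, then compound plus 17beta-estradiol for 21.5 h at 37 C; ONE-Glo luminescence read.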

Measured: Potency

C=C(C)C(=O)OCCOC1CC2CC1C1C=CCC21 (stereo not given)
inactive: [1] | [2] | [3] | [4] | Aromatase (Homo sapiens) | [5]

CCc1ncc(C)[nH]1
inactive: [1] | [2] | [3] | [4] | Aromatase (Homo sapiens) | [5]

CC12CCCC=C1C(=O)OC2=O (stereo not given)
inactive: [1] | [2] | [3] | [4] | Aromatase (Homo sapiens) | [5]

CC1(C)C(=O)C(C)(C)C1=O
inactive: [1] | [2] | [3] | [4] | Aromatase (Homo sapiens) | [5]

COc1ccc(Cl)cc1C
inactive: [1] | [2] | [3] | [4] | Aromatase (Homo sapiens) | [5]

C=CCN1CCc2nc(N)sc2CC1
inactive: [1] | [2] | [3] | [4] | Aromatase (Homo sapiens) | [5]

CC(C)CC(=O)N[C@H](C(=O)N[C@H](C(=O)N[C@@H](CC(C)C)[C@@H](O)CC(=O)N[C@@H](C)C(=O)N[C@@H](CC(C)C)[C@@H](O)CC(=O)O)C(C)C)C(C)C (Isovaleryl-VV[Sta]A[Sta]-OH)
inactive: [1] | [2] | [3] | [4] | Aromatase (Homo sapiens) | [5]

Cc1ccc2ccccc2n1
inactive: [1] | [2] | [3] | [4] | Aromatase (Homo sapiens) | [5]

O=Cc1ccccc1S(=O)(=O)O
active: [2] 68.5 µM
inactive: [1] | [3] | Aromatase (Homo sapiens) | [5]

CCN1CCN(C(=O)N[C@@H](C(=O)N[C@@H]2C(=O)N3C(C(=O)O)=C(CSc4nnnn4C)CS[C@H]23)c2ccc(O)cc2)C(=O)C1=O
not listed: [1] | [2]
inactive: all other assays above

O=c1[nH]c(=O)c2cn[nH]c2[nH]1
inactive: [3] | [4] | Aromatase (Homo sapiens) | [5]

CCCCNCC
not listed: [1] | [2]
inactive: all other assays above

CCCOc1ccc(C(=O)OCCN(CC)CC)cc1N
inactive: [2] | [3] | Aromatase (Homo sapiens) | [5]

CC(=O)Oc1ccc(C(C)=O)cc1
not listed: [3] | [6]
inactive: all other assays above

CN1C(CCl)Nc2cc(Cl)c(S(N)(=O)=O)cc2S1(=O)=O (stereo not given)
not listed: [1] | [2] | [6]
inactive: all other assays above

CCCCc1ccc(Cl)cc1
not listed: [1] | [2]
inactive: all other assays above

N=C(N)N
inactive: [3] | [4] | Aromatase (Homo sapiens) | [5]

C[C@]12C=CC(=O)C=C1[C@@H](F)C[C@@H]1[C@@H]2[C@@H](O)C[C@@]2(C)[C@H]1CC[C@]2(O)C(=O)CO
inactive: [3] | [7] | [4] | Aromatase (Homo sapiens) | [5]

O=C1CC2(CCCC2)CC(=O)N1CCNCC1COc2ccccc2O1 (stereo not given)
active: [3] 21.3 µM
inactive: [2] | [4] | Aromatase (Homo sapiens)

CC(C)(O)CCCC1=CCC(C=O)CC1 (stereo not given)
active: [8] 58.1 µM
not listed: [1]
inactive: all other assays above

CCCC[O][Al]([O]CCCC)[O]CCCC
inactive: [3] | [4] | Aromatase (Homo sapiens) | [5]

O=CN1CCCCC1
not listed: [1] | [2]
inactive: all other assays above

CC1(C)S[C@@H]2[C@H](NC(=O)Cc3ccccc3)C(=O)N2[C@H]1C(=O)O (tested in a mixture with another compound)
not listed: [1] | [2]
inactive: all other assays above

CCCCC(CC)CCC(CC(C)C)OS(=O)(=O)O (stereo not given)
8.41 µM (active) and inactive: [8]
not listed: [1] | [2]
inactive: all other assays above

O=C(O)CCCCCCCCCC(=O)O
not listed: [1]
inactive: all other assays above

CCCCN1C(=O)c2ccccc2C1=O
not listed: [1] | [2] | [6]
inactive: all other assays above

BrCCOc1ccccc1
not listed: [1] | [2]
inactive: all other assays above

CCCCCCCCCCCC(C)=O
active: [8] 17.2 µM
not listed: [1] | [2] | [7]
inactive: all other assays above

CC(C)c1cc(C(C)C)cc(C(C)C)c1
not listed: [1] | [2]
inactive: all other assays above

C=CC(=O)CC
inactive: [2] | [3] | [4] | Aromatase (Homo sapiens) | [5]

CC(=O)SC[C@@H](C)C(=O)N1CCC[C@H]1C(=O)N[C@@H](Cc1ccccc1)C(=O)O
not listed: [1] | [2]
inactive: all other assays above

CCO/C=C1\N=C(c2ccccc2)OC1=O
inactive: [2] | [3] | [4] | Aromatase (Homo sapiens) | [5]

CC(C)=CCC/C(C)=C\C#N
not listed: [1] | [2] | [6]
inactive: all other assays above

C[C@H]1COc2c(C3(N)CC3)c(F)cc3c(=O)c(C(=O)O)cn1c23
inactive: [3] | [4] | Aromatase (Homo sapiens) | [5]

COCCCOc1cc(C[C@@H](C[C@H](N)[C@@H](O)C[C@H](C(=O)NCC(C)(C)C(N)=O)C(C)C)C(C)C)ccc1OC
not listed: [3] | [6]
inactive: all other assays above

CCCCC(CC)COC(=O)CC#N (stereo not given)
not listed: [1] | [2] | [3]
inactive: all other assays above

C=CCN(CC=C)CC=C
inactive: [1] | [2] | [4] | Aromatase (Homo sapiens) | [5]

CC(=O)OCC(=O)[C@@]1(O)CC[C@H]2[C@@H]3CCC4=CC(=O)C=C[C@]4(C)[C@H]3[C@@H](O)C[C@@]21C
inactive: [3] | [4] | Aromatase (Homo sapiens) | [5]
active: [8] 11.9 µM

CCOC(=O)COc1ccc2c(C)c(CCN(CC)CC)c(=O)oc2c1Cl
not listed: [1]
inactive: all other assays above

COC(=O)C(c1ccccc1Cl)N1CCc2sccc2C1 (stereo not given)
inactive: [2] | [3] | [9] | [4] | Aromatase (Homo sapiens) | [5]

COC(=O)c1c(C)cc(O)c(C)c1O
active: [8] 68.6 µM
not listed: [2] | [6] | [7]
inactive: all other assays above

CC(C)(C)NCC(O)COc1cccc2c1CCC(=O)N2 (stereo not given)
inactive: [3] | [4] | Aromatase (Homo sapiens)

CCCCCCC(O)CO (stereo not given)
not listed: [2]
inactive: all other assays above

CC/C=C\CCOC(=O)c1ccccc1
not listed: [1] | [2]
inactive: all other assays above
